From PubChem BioAssay (NCI)
Several values for one entry are separate records, joined by “and”; a condition that tells them apart may be missing. Equal values may be shown once. This is part of a sample that, as a whole, favours compounds with a hit. Of some 83,000 tested, about 20% had one in any assay.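 Activity criterion: percent growth below 10, measured after cells in 96-well plates were exposed to a single compound concentration for 48 hours.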 Activity calls are given as the source filed them.

Each compound was assayed on HL-60(TB) leukemia (assay: NCI-60 one-dose screen, 48 h (100 = growth as untreated, 0 = no growth, -100 = all killed)). Details: 10 µM unless noted.
With `Cc1ccc(Nc2ccc(Nc3ccc(C)cc3S(=O)(=O)O)c3c2C(=O)c2ccccc2C3=O)c(S(=O)(=O)O)c1` the growth was 99.4% (inactive). In the case of `CCNc1nnnn1CC`, the growth is reported as 111% (inactive). `O=C1NC(=O)c2c1c1c3ccccc3ccc1c1[nH]c3ccc(Br)cc3c21` was tested, and the growth was 18.7% (inactive). `N#CC1C(=O)c2ccccc2C1c1ccccc1` (stereo not given) was tested, and the growth was 108% (inactive) and 103% (inactive). In the case of `O=C(O)c1ccc(Br)nc1`, the growth is reported as 94.4% (inactive). `CNC(=O)c1cccc(-c2ccc3c(N4CCOC[C@@H]4C)nc(N4CCOC[C@@H]4C)nc3n2)c1` was tested, and the growth was 28.2% (inactive) and 7.66% (active). With `Cc1ccc(C2=Nc3c(N)ncnc3NC(c3cccc(Nc4ccnc5cc(C(F)(F)F)ccc45)c3)C2)cc1` (stereo not given) the growth was 0.514% (active). `Cc1cccc2c3c(sc12)C(c1ccc(Cl)cc1)C(C#N)=C(/N=C/c1ccc(Cl)cc1)O3` (stereo not given) was tested, and the growth was -22% (active). With `O=C(Nc1ccc(Cl)cc1)c1cc2ccccc2cc1O` the growth was -8.5% (active) and -29.4% (active). `O=C(Nc1ccc2ncnc(Nc3ccc(F)c(Cl)c3)c2c1)c1ccccc1` was tested, and the growth was 82.2% (inactive). `O=c1c2ccccc2oc2ccc(OCCCCCN3CCCCCC3)cc12` was tested, and the growth was 38% (inactive). `COC(=O)/C=C/c1cc(OC)c2c(c1)[C@@H](C(=O)OC)[C@H](c1ccc(OC)c(OC)c1)O2` was tested, and the growth was -13.3% (active). `CCNCCNc1cc(-c2ccc(Cl)cc2)c(C#N)c2nc3ccccc3n12` was tested, and the growth was -60.4% (active). With `COc1cc(/C=C/C(=O)C(C(=O)/C=C/c2ccc(OC(=O)CCNC34CC5CC(CC(C5)C3)C4)c(OC)c2)C(=O)CCNC23CC4CC(CC(C4)C2)C3)ccc1OC(=O)CCNC12CC3CC(CC(C3)C1)C2` (stereo not given) the growth was -30.3% (active). For `O=[N+]([O-])c1ccccc1/C=N\Nc1ccccc1`, the growth was 82.5% (inactive) and 87.4% (inactive). For `NC(N)=N/N=C(/c1ccccc1)c1ccc(Cl)cc1`, the growth was 105% (inactive). With `O=C1CCN(Cc2ccccc2)C(=S)N1` the growth was 86.8% (inactive) and 113% (inactive). `O=C(Nc1cccc(C(F)(F)F)c1)Nc1cccc(C(F)(F)F)c1` was tested, and the growth was -27.8% (active). For `COc1cc2c(cc1OCCCOc1ccc(-c3cc4ccccc4c4ccccc34)cc1)N=C[C@@H]1CCCN1C2=O`, the growth was -11.8% (active). `COc1ccc2c(c1)sc1nc(-c3ccccc3)c(-c3ccc(O)c(OC)c3)n12` was tested, and the growth was 44.2% (inactive). For `CC(C)(C)n1cc(-c2ccnc(NCCNS(=O)(=O)c3cccc(F)c3)c2)c(-c2ccccc2)n1`, the growth was 73.5% (inactive). With `Cc1ccc(Sc2oc(-c3ccc(C)cc3)nc2[P+](c2ccccc2)(c2ccccc2)c2ccccc2)cc1` the growth was -45% (active). `O=C1c2cc(I)ccc2Oc2cc([N+](=O)[O-])ccc2N1c1ccc(Cl)cc1F` was tested, and the growth was 55.9% (inactive). With `CC(C)(C)c1ccc(O)c(CNC2CCCCC2)c1` the growth was 74.8% (inactive) and 77.1% (inactive). For `C/C(=C\C(=N\N=C(N)N)c1ccc(Cl)cc1)c1ccc(Cl)cc1`, the growth was -68% (active). For `N#Cc1c(NC(=O)c2cccc(Br)c2)sc2c1CCCC2`, the growth was 62.4% (inactive). In the case of `C=C(c1ccc(C(=O)O)cc1)c1cc2c(cc1C)C(C)(C)CCC2(C)C`, the growth is reported as 59.3% (inactive) and 74.6% (inactive). `CC(c1ccccc1)n1ccnc1CO` (stereo not given) was tested, and the growth was 101% (inactive). `CCOC(=O)CC(S(=O)(=O)c1ccccc1)S(=O)(=O)c1ccccc1` was tested, and the growth was 67.9% (inactive). With `Nc1nc(=S)c2[nH]cnc2[nH]1` the growth was 13.9% (inactive) and -13.4% (active). With `O=C1C(Cl)=C(Nc2ccccn2)C(=O)c2ccccc21` the growth was 72.9% (inactive). `C#CCOc1ccc2ncnc(Nc3cccc(CNC(=O)CCl)c3)c2c1` was tested, and the growth was 35.2% [8.25 µM] (inactive). In the case of `COc1ccccc1CNCCCN1C(=O)c2ccc3c4c(ccc(c24)C1=O)C(=O)N(CCCNCc1ccccc1OC)C3=O`, the growth is reported as -67.5% (active). In the case of `Nc1c(C(=O)Nc2cccc(Cl)c2)sc2nc3c(cc12)C(=O)CCC3`, the growth is reported as 33.1% (inactive). `CC(C)(C)c1ccc(S(=O)(=O)Oc2ccc3c4c(c(=O)oc3c2)CCCCC4)cc1` was tested, and the growth was 52% (inactive). `Cc1ccc(Cn2c(N3CCC(C(=O)NCc4cccs4)CC3)nc3ccccc32)cc1` was tested, and the growth was -14.4% (active). In the case of `O=C(CN1CCN(c2cc3c(cc2F)c(=O)c(C(=O)N/N=C/c2ccccc2O)cn3C2CC2)CC1)N/N=C\c1ccccc1O`, the growth is reported as 1.69% (active). For `O=C(OCc1ncc(-c2ccc(C(F)(F)F)cc2)c(NC2CCCCCC2)n1)c1c(F)c(F)c(F)c(F)c1F`, the growth was 27.5% (inactive). In the case of `CC1=C(C(=O)OC(C)C)C(c2ccc3c(c2)OCO3)NC(=S)N1` (stereo not given), the growth is reported as 105% (inactive). `O=C(O)CN(CCN(CC(=O)O)CC(=O)O)CCN(CC(=O)O)CC(=O)O` was tested, and the growth was -51.1% (active) and 109% (inactive) and 94.7% (inactive).
